# Source: PubChem BioAssay (NCI)
# This is part of a sample that, as a whole, favours compounds with a hit. Of some 83,000 tested, about 20% had one in any assay.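 Single-dose data. Exposure time 48 hours. Values below 10 considered active.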 A number with no mark means an inactive call. The source made the active and inactive calls.
# Columns and labels:
# Assay in all cases: NCI-60 one-dose screen, 48 h (100 = growth as untreated, 0 = no growth, -100 = all killed)
# Details in all cases: 10 µM unless noted
# RPMI-8226 leukemia = system: RPMI-8226 leukemia
# OVCAR-8 ovarian = system: OVCAR-8 ovarian
# OVCAR-5 ovarian = system: OVCAR-5 ovarian
# OVCAR-4 ovarian = system: OVCAR-4 ovarian
# SK-OV-3 ovarian = system: SK-OV-3 ovarian
# IGROV1 ovarian = system: IGROV1 ovarian
# OVCAR-3 ovarian = system: OVCAR-3 ovarian
# HS 578T breast = system: HS 578T breast
# NCI/ADR-RES ovarian = system: NCI/ADR-RES ovarian
# T-47D breast = system: T-47D breast
Compound,growth (RPMI-8226 leukemia),growth (OVCAR-8 ovarian),growth (OVCAR-5 ovarian),growth (OVCAR-4 ovarian),growth (SK-OV-3 ovarian),growth (IGROV1 ovarian),growth (OVCAR-3 ovarian),growth (HS 578T breast),growth (NCI/ADR-RES ovarian),growth (T-47D breast)
Clc1cc(Cl)c(OCC#CI)cc1Cl,15.2%,72.1%,101%,80%,102%,45.3%,-61.5% (active),103%,83.6%,1.86% (active)
O=C(Nc1ccc(Cl)cc1Cl)Nc1ccc(-c2cccnc2)cc1N1CCC(CO)CC1,9.15% (active),32.8%,48.5%,53.2%,4.28% (active),34.8%,24.9%,36.4%,30.7%,17.5%
COc1cc(-c2cc(C(=O)Nc3nc4ccccc4s3)nc3cc(-c4ccccc4)nn23)cc(OC)c1OC,73.7%,60.2%,106%,82.5%,97.7%,99.7%,48.1%,62.1%,73.3%,83.7%
O=C1/C(=C/c2ccc([N+](=O)[O-])o2)Oc2ccc(Cl)cc21,-11.3% (active),-14.9% (active),46.1%,-48% (active),85.6%,-53.6% (active),-74.5% (active),68.7%,56.1%,-28.9% (active)
N#Cc1cccc(/C=C(/C(=O)c2ccccc2)c2ccccc2)c1,-4.62% (active),20.4%,80.4%,50.9%,110%,73.8%,36.4%,55.4%,40.1%,74.4%
CC(C)[O-].CC(C)[O-].CN(CCN(C)Cc1cc(F)cc(F)c1[O-])Cc1cc(F)cc(F)c1[O-].[Ti+4],32.9%,10.6%,12.4%,14%,16.4%,-42.2% (active),4.78% (active),-16% (active),11.2%,9.18% (active)
COc1cc(/C=C/C(=O)c2c(-c3ccc(F)cc3)nc3sc(C)nn23)cc(OC)c1OC,0.772% (active),9.66% (active),18.7%,44.1%,15.5%,28.7%,-16.4% (active),50.1%,23.4%,-8.41% (active)
COc1ccc(-c2noc(N)c2-c2cc(OC)c3c(c2)OCO3)cc1,7.65% (active),26.6%,61.6%,91.7%,27.6%,44.6%,-9.87% (active),21.4%,9.7% (active),33.7%
Clc1ccc2nc(Cl)c3ccccc3c2c1,70.9%,50.8%,78%,-42.6% (active),0.43% (active),48.6%,35.3%,56.8%,74.8%,-13.9% (active)
O=[N+]([O-])c1ccc(N/N=C\c2ccccc2[N+](=O)[O-])nc1,102%,107%,124%,120%,121%,106%,109%,97.7%,108%,107%
CCOc1nc(-c2ccccc2)cc2c(O)c(C(=O)n3nc(C)cc3C)[nH]c(=O)c12,103%,101%,106%,100%,102%,97.4%,112%,115%,111%,107%
Nc1ccc2c(c1)/C(=N/O)c1cc([N+](=O)[O-])ccc1-2,58.9%,87%,102%,84%,81.6%,57%,63.8%,77.2%,109%,93%
Cn1c(=O)c2nc(SCc3ccccc3)n(C)c2n(C)c1=O,117%,106%,97.6%,118%,99.2%,139%,117%,104%,112%,98.4%
COc1ccc2c(c1)/C(=C\c1c[nH]c3ccc(F)cc13)C(=O)N2,61.5%,81.9%,100%,65.1%,93.4%,69.5%,83.7%,99.9%,85.2%,42.8%
CC[C@H](C)C(=O)O[C@H]1C[C@@H](C)C=C2C=C[C@H](C)[C@H](CC[C@@H]3C[C@@H](O)CC(=O)O3)[C@H]21,71.8%,61.9%,87.2%,111%,83.7%,55.9%,102%,94%,32.1%,96.7%
CC(CCC(=O)O)(NC(=O)c1ccc([N+](=O)[O-])cc1)C(=O)O (stereo not given),116%,102%,118%,111%,96%,115%,108%,105%,108%,93.7%
O=C(/C(=C/c1ccc([N+](=O)[O-])cc1)c1ccccc1)c1ccccc1,-10.5% (active),8.51% (active),76.3%,57.8%,92.7%,74.1%,16.4%,57.9%,46.5%,72%
CC(C)C(=O)Cc1cnccn1,109%,102%,108%,117%,116%,106%,111%,96.4%,101%,109%
S=C1SCN(Cc2ccccc2)CN1Cc1ccco1,37.5%,89.1%,120%,99.9%,96.2%,84.4%,75.3%,109%,99.2%,59.3%
Cc1ccc(C(=O)Nc2ccc(Cl)cc2C(=O)NCc2ccccc2)cc1,77.8%,87.9%,100%,79.5%,117%,84.1%,91.6%,89.7%,72.5%,94%
CCN1C(=O)c2ccc3c4c(ccc(c24)C1=O)C(=O)N(CCCNCc1ccccc1OC)C3=O,-23% (active),-22.9% (active),-90.6% (active),-60.3% (active),11.1%,-63% (active),-20.1% (active),-31.2% (active),4.44% (active),-50.5% (active)
Nc1c2ccccc2nc2ccccc12 (tested in a mixture with another compound),7.88% (active),4.39% (active),15.6%,19%,32.6%,22.9%,32.6%,42.9%,19.4%,28.9%
CCC(C)CC(CC)NCCN1CCN(C(CC)CC(C)CC)C1=S (stereo not given),-46.2% (active),62.7%,37.2%,37.8%,56.2%,52.7%,39.5%,67.2%,56.4%,-9.85% (active)
CCN1CCN(c2cc(-c3cn[nH]c3-c3cc(C)cc(OC)c3)nc(-c3cccnc3)n2)CC1,86.2%,79.6%,124%,94%,116%,84.4%,67.6%,68.8%,91.5%,83.1%
C[C@]12CC[C@@H]3c4ccc(O)c([N+](=O)[O-])c4CC[C@H]3[C@@H]1CC[C@@H]2NS(=O)(=O)c1cccc(Br)c1,10.7%,40%,88.2%,40.4%,80.3%,34.8%,28.5%,62.5%,26.8%,24.6%
